Experimental data published in PubChem BioAssay (NCI).
Compounds without any hit were thinned out: in the full panel of roughly 83,000, 20% have a hit.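 The test compound was applied at a single concentration to cells in 96-well plates for 48 hours, and percent growth was recorded.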 Calls of active or inactive are those of the source. Rule for the calls: active = growth percent below 10; inactive = the rest.

Tests used:
Experiment in all cases: NCI-60 one-dose screen, 48 h (100 = growth as untreated, 0 = no growth, -100 = all killed)
Settings in all cases: 10 µM unless noted
SK-MEL-2 melanoma = test system: SK-MEL-2 melanoma
EKVX NSCLC = test system: EKVX NSCLC
SN12C renal = test system: SN12C renal
UO-31 renal = test system: UO-31 renal
ACHN renal = test system: ACHN renal
CAKI-1 renal = test system: CAKI-1 renal
A498 renal = test system: A498 renal
CCRF-CEM leukemia = test system: CCRF-CEM leukemia
MOLT-4 leukemia = test system: MOLT-4 leukemia
TK-10 renal = test system: TK-10 renal

Measured: growth

COc1ccc(-c2cc(C(=O)N=Nc3c(O)[nH]c4ccc(Cl)cc34)c3ccccc3n2)cc1OC
inactive: SK-MEL-2 melanoma 102% | EKVX NSCLC 90.1% | SN12C renal 96.4% | UO-31 renal 81.8% | ACHN renal 105% | CAKI-1 renal 95.2% | A498 renal 167% | CCRF-CEM leukemia 112% | MOLT-4 leukemia 118%

FC(F)(F)CN1CCN(CCn2c(C(F)(F)F)cc3c(Cl)ncnc32)CC1
inactive: EKVX NSCLC 70.8% | SN12C renal 34.8% | CAKI-1 renal 24.1% | A498 renal 104%
active: SK-MEL-2 melanoma -89.4% | UO-31 renal -95.1% | ACHN renal -63% | CCRF-CEM leukemia -16.8% | MOLT-4 leukemia -39%

CCOc1ccc(-c2cc(-c3cc(C(C)C)c(O)cc3C)nn2-c2ccc(S(N)(=O)=O)cc2)cc1
inactive: SK-MEL-2 melanoma 54.5% | EKVX NSCLC 30.9% | SN12C renal 30.6% | UO-31 renal 48.6% | TK-10 renal 84.2% | ACHN renal 54.1% | CAKI-1 renal 58.7% | CCRF-CEM leukemia 11.3% | MOLT-4 leukemia 11.6%

Cc1ccc(C(C)C)cc1Oc1cccc(-c2c(-c3ccc(C(F)(F)F)cc3)ncn2C2CCNCC2)n1
active: SK-MEL-2 melanoma -93.1% | EKVX NSCLC -91% | SN12C renal -92.1% | UO-31 renal -97.4% | ACHN renal -100% | CAKI-1 renal -98.1% | A498 renal -86.2% | CCRF-CEM leukemia -73.8% | MOLT-4 leukemia -80.3%

COc1ccc2oc(=O)c(-c3csc(N/N=C(\C)c4cc(OC)c(OC)c(OC)c4)n3)cc2c1
inactive: SK-MEL-2 melanoma 99.7% | EKVX NSCLC 94.7% | SN12C renal 80.5% | UO-31 renal 90.8% | TK-10 renal 94.2% | ACHN renal 78.7% | CAKI-1 renal 97.8% | CCRF-CEM leukemia 81.3% | MOLT-4 leukemia 81%

CN1C(=O)/C(=C/c2ccco2)S/C1=N/c1nccs1
inactive: SK-MEL-2 melanoma 108% | EKVX NSCLC 91.8% | SN12C renal 100% | UO-31 renal 80.9% | ACHN renal 100% | CAKI-1 renal 91.7% | A498 renal 107% | CCRF-CEM leukemia 96.8% | MOLT-4 leukemia 107%

CC1CCc2c(sc3nc(SCC(=O)c4cccc(Br)c4)n(-c4ccccc4)c(=O)c23)C1 (centres undefined)
inactive: SK-MEL-2 melanoma 99.2% | EKVX NSCLC 66.2% | SN12C renal 32.8% | UO-31 renal 16.6% | A498 renal 114% | CCRF-CEM leukemia 35.3% | MOLT-4 leukemia 28.6%
active: ACHN renal -60.6% | CAKI-1 renal 6.39%

CCc1ccccc1NC(=O)N/C(N)=N/c1nc2ccccc2s1
inactive: SK-MEL-2 melanoma 10.6% | EKVX NSCLC 27.6% | UO-31 renal 34.7% | TK-10 renal 19.8%
active: SN12C renal 0.486% | ACHN renal 1.6% | CAKI-1 renal 4.86% | CCRF-CEM leukemia 4.47% | MOLT-4 leukemia 6.27%

CCOc1ccccc1[C@H]1C(C(=O)c2ccc(Cl)cc2)C2(N[C@@H]1c1ccccc1)C(=O)Nc1ccc(Cl)cc12 (some centres undefined)
inactive: EKVX NSCLC 21.5% | UO-31 renal 16.7% | ACHN renal 22.4% | CAKI-1 renal 18.5% | A498 renal 80.9% | CCRF-CEM leukemia 26.2%
active: SK-MEL-2 melanoma -11.2% | SN12C renal -57.3% | MOLT-4 leukemia -23.4%

Cn1cc(-c2cc(N)n3nc(-c4c[nH]c5ccc(F)cc45)cc3n2)c2cccnc21
active: EKVX NSCLC -64.9% | SN12C renal -80.6% | UO-31 renal -75.8% | TK-10 renal -68.7% | ACHN renal -93.8% | CAKI-1 renal -70.7% | CCRF-CEM leukemia -34.6% | MOLT-4 leukemia -30.1%
inactive: SK-MEL-2 melanoma 86.8%

CNS(=O)(=O)N1CCc2c(Br)c3c(c(OC)c2C1CCc1ccccc1)OCO3 (centres undefined)
active: SK-MEL-2 melanoma -66.2% | EKVX NSCLC -6.87% | SN12C renal -88.8% | UO-31 renal -20.1% | ACHN renal 0.33% | CAKI-1 renal 5.41% | A498 renal -69.5% | MOLT-4 leukemia 1.16%
inactive: CCRF-CEM leukemia 12.4%

COC(=O)c1c(C(=O)OC)c2ccc3c4ccccc4ccc3n2c1C(=O)C(C)Br (centres undefined)
inactive: SK-MEL-2 melanoma 26.9% | EKVX NSCLC 86.5% | SN12C renal 35.7% | UO-31 renal 45% | ACHN renal 43.9% | CAKI-1 renal 71.3% | A498 renal 87.2%
active: CCRF-CEM leukemia -4.34% | MOLT-4 leukemia 0.188%

N#Cc1cc(-c2ccc3ncnc(N4CCc5cc(F)c(Cl)cc54)c3c2)cnc1N
inactive: SK-MEL-2 melanoma 52% | EKVX NSCLC 24.6% | SN12C renal 26.8% | UO-31 renal 19.4% | TK-10 renal 29.9% | ACHN renal 26.6% | CAKI-1 renal 19.8% | CCRF-CEM leukemia 45.1%
active: MOLT-4 leukemia 7.69%

Clc1ccccc1Nc1nnc(-c2c[nH]c3ccccc23)o1
active: SK-MEL-2 melanoma -2.89% | CCRF-CEM leukemia 9.07% | MOLT-4 leukemia 5.42%
inactive: EKVX NSCLC 18.7% | SN12C renal 26.6% | UO-31 renal 33.1% | TK-10 renal 69% | ACHN renal 39.9% | CAKI-1 renal 32.7%

O=C1Nc2ccc(F)cc2/C1=C/C(=O)c1cc2ccccc2oc1=O
inactive: SK-MEL-2 melanoma 102% | EKVX NSCLC 90.3% | SN12C renal 104% | UO-31 renal 62.1% | TK-10 renal 161% | ACHN renal 62.5% | CAKI-1 renal 88.8% | CCRF-CEM leukemia 39.6% | MOLT-4 leukemia 65%

COc1ccc2c(c1)C(Sc1ccc(F)cc1)c1c(nc(N)c(C#N)c1N)O2 (centres undefined)
inactive: SK-MEL-2 melanoma 97% | EKVX NSCLC 87.1% | SN12C renal 78.5% | UO-31 renal 39.8% | TK-10 renal 103% | ACHN renal 86.6% | CAKI-1 renal 84.9% | MOLT-4 leukemia 53.9%
active: CCRF-CEM leukemia 1.67%
